About 79,000 compounds went through this panel and 15% of them were active in at least one assay; those are over-represented in the sample as a whole. Values without a mark were called inactive. Active and inactive are the calls of the source. No stated cut-off is given here; in the data, active means growth inhibition above about 70%; inactive means the rest.
Tests used:
[1] = NCI Yeast Anticancer Drug Screen. Data for the rad52 strain (AID 147);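 further: 0% = growth of vehicle-treated control cultures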; settings: S. cerevisiae rad52 mutant growth inhibition, stronger effect = higher value
Method in brief: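 Here a repair-compromised yeast strain receives each compound; its growth is then quantified and normalised to vehicle-only controls.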

[2] = NCI Yeast Anticancer Drug Screen. Data for the rad50EPP+ strain (AID 151);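 further: 0% = growth of vehicle-treated control cultures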; settings: S. cerevisiae rad50 mutant strain, stronger effect = higher value
Method in brief: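 Read-out is yeast growth inhibition relative to vehicle; cells used were the rad50EPP+ strain.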

[3] = NCI Yeast Anticancer Drug Screen. Data for the mgt1 strain (AID 153); settings: S. cerevisiae mgt1 mutant growth inhibition, stronger effect = higher value
Method in brief: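 Measured: inhibition of mgt1 yeast growth by compound, normalized to vehicle-treated cultures.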

[4] = NCI Yeast Anticancer Drug Screen. Data for the rad50 strain (AID 155);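 further: 0% = growth of vehicle-only cultures of the same strain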; settings: S. cerevisiae rad50 strain growth inhibition, stronger effect = higher value
Method in brief: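 Cells are treated with compound, grown, and their growth is then scored against vehicle-only cultures of the same repair-deficient yeast strain.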

[5] = NCI Yeast Anticancer Drug Screen. Data for the mec2-1 strain (AID 157); settings: S. cerevisiae mec2-1 strain, stronger effect = higher value
Method in brief: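 Using mec2-1 yeast: add compound, measure growth, express inhibition versus vehicle-treated cultures.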

[6] = NCI Yeast Anticancer Drug Screen. Data for the rad14 strain (AID 159);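 further: 0% = growth of vehicle-treated control cultures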; settings: S. cerevisiae rad14 strain growth inhibition, stronger effect = higher value
Method in brief: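 Readout: yeast growth inhibition, referenced to vehicle-only cultures. Strain bears a defined alteration in DNA damage repair.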

[7] = NCI Yeast Anticancer Drug Screen. Data for the sgs1 mgt1 strain (AID 161);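 further: 0% = growth of cultures given vehicle only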; settings: S. cerevisiae sgs1 mgt1 strain, stronger effect = higher value
Method in brief: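 This yeast growth screen uses a strain with defined DNA-repair lesions; compound-treated growth is compared with vehicle-treated growth.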

[8] = NCI Yeast Anticancer Drug Screen. Data for the CLN2oe strain (AID 163);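 further: 0% = growth of vehicle-only control cultures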; settings: S. cerevisiae CLN2oe strain, stronger effect = higher value
Method in brief: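 Whole-cell yeast growth assay. A strain engineered for altered cell-cycle control received compound, and inhibition relative to vehicle-treated cultures was recorded.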

[9] = NCI Yeast Anticancer Drug Screen. Data for the cln2 rad14 strain (AID 165);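 further: 0% = growth equal to vehicle treated cultures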; settings: S. cerevisiae cln2 rad14 strain, stronger effect = higher value
Method in brief: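 Yeast strain cln2 rad14, bearing defects in cell cycle control and DNA repair, serves as the test system; values reflect growth inhibition compared with vehicle.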

[10] = NCI Yeast Anticancer Drug Screen. Data for the bub3 strain (AID 167); settings: S. cerevisiae bub3 mutant strain, stronger effect = higher value
Method in brief: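 Part of a panel of yeast mutants defective in DNA damage repair or cell cycle regulation. Each strain is grown with compound, and inhibition is calculated relative to solvent-treated cultures.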

[11] = NCI Yeast Anticancer Drug Screen. Data for the wt2 strain (AID 169);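 further: 0% = growth of vehicle-treated yeast cultures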; settings: S. cerevisiae wt2 strain growth inhibition, stronger effect = higher value
Method in brief: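 Treated yeast vs. vehicle-treated yeast: growth inhibition determined.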

[12] = NCI Yeast Anticancer Drug Screen. Data for the mlh1 strain (AID 171);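 further: 0% = growth of vehicle-treated control cultures of the same strain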; settings: S. cerevisiae mlh1 strain growth inhibition, stronger effect = higher value
Method in brief: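 A yeast strain with a defined genetic lesion serves as the test organism. Cultures receive compound or vehicle, and growth is measured.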

[13] = NCI Yeast Anticancer Drug Screen. Data for the sgs1 strain (AID 173);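 further: 0% = growth of vehicle-only control cultures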; settings: S. cerevisiae sgs1 mutant, stronger effect = higher value
Method in brief: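 A genetically defined yeast mutant is incubated with the test compound, and its growth is compared to that of the same strain given vehicle.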

[14] = NCI Yeast Anticancer Drug Screen. Data for the mlh1 rad18 strain (AID 175); settings: S. cerevisiae mlh1 rad18 strain growth inhibition, stronger effect = higher value
Method in brief: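 Steps: expose repair-defective yeast to compound; measure growth; express inhibition against vehicle-treated controls.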

[15] = NCI Yeast Anticancer Drug Screen. Data for the rad18 strain (AID 177); settings: S. cerevisiae rad18 mutant growth inhibition, stronger effect = higher value
Method in brief: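 Measured value is growth inhibition of a yeast strain bearing a DNA repair alteration, referenced to vehicle-treated cells.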

[16] = at 5.0 µM (retest, dose inferred, filed as 0.5)
[17] = at 50.0 µM (retest, dose inferred, filed as 5.0)

With CCOC(=O)C1=C(C)NC(C)=C(C(=O)OCC)C1c1ccccc1Cl the growth inhibition ([1]; at 1.2 µM) was -25%, the growth inhibition ([1]; at 3.7 µM) was -10% and the growth inhibition ([1]; at 11.0 µM) was 4%. For the same compound, the growth inhibition ([1]; at 33.0 µM) was 42%, the growth inhibition ([1]; at 100.0 µM) was 93% (active) and the growth inhibition ([2]; at 1.2 µM) was -5%. For the same compound, the growth inhibition ([2]; at 3.7 µM) was 13%, the growth inhibition ([2]; at 11.0 µM) was 9% and the growth inhibition ([2]; at 33.0 µM) was 17%. For the same compound, the growth inhibition ([2]; at 100.0 µM) was 26%, the growth inhibition ([3]; at 1.2 µM) was 14% and the growth inhibition ([3]; at 3.7 µM) was 14%. For the same compound, the growth inhibition ([3]; at 11.0 µM) was 19%, the growth inhibition ([3]; at 33.0 µM) was 54% and the growth inhibition ([3]; at 100.0 µM) was 96% (active). For the same compound, the growth inhibition ([4]; at 1.2 µM) was 9%, the growth inhibition ([4]; at 3.7 µM) was 23% and the growth inhibition [4, 16] was 54%. The growth inhibition ([4]; at 11.0 µM) was 29%, the growth inhibition ([4]; at 33.0 µM) was 48% and the growth inhibition [4, 17] was 100% (active). For the same compound, the growth inhibition ([4]; at 50.0 µM) was 90% (active), the growth inhibition ([4]; at 100.0 µM) was 91% (active) and the growth inhibition ([5]; at 1.2 µM) was 8%. For the same compound, the growth inhibition ([5]; at 3.7 µM) was -2%, the growth inhibition [5, 16] was 52% and the growth inhibition ([5]; at 11.0 µM) was -2%. The growth inhibition ([5]; at 33.0 µM) was 51%, the growth inhibition [5, 17] was 99% (active) and the growth inhibition ([5]; at 50.0 µM) was 91.7% (active). The growth inhibition ([5]; at 100.0 µM) was 95% (active), the growth inhibition ([6]; at 1.2 µM) was -4% and the growth inhibition ([6]; at 3.7 µM) was -10%. The growth inhibition ([6]; at 11.0 µM) was 10%, the growth inhibition ([6]; at 33.0 µM) was 53% and the growth inhibition ([6]; at 100.0 µM) was 93% (active). The growth inhibition [7, 16] was -15%, the growth inhibition [7, 17] was 91% (active) and the growth inhibition ([8]; at 1.2 µM) was -13%. The growth inhibition ([8]; at 3.7 µM) was -22%, the growth inhibition ([8]; at 11.0 µM) was 38% and the growth inhibition ([8]; at 33.0 µM) was 56%. For the same compound, the growth inhibition ([8]; at 100.0 µM) was 94% (active), the growth inhibition [9, 16] was 43% and the growth inhibition [9, 17] was 90% (active). It also gave a growth inhibition ([10]; at 1.2 µM) of 35%, a growth inhibition ([10]; at 3.7 µM) of 34% and a growth inhibition [10, 16] of 26%. The growth inhibition ([10]; at 11.0 µM) was 4%, the growth inhibition ([10]; at 33.0 µM) was 62% and the growth inhibition [10, 17] was 84% (active). The growth inhibition ([10]; at 100.0 µM) was 95% (active), the growth inhibition ([11]; at 1.2 µM) was 14% and the growth inhibition ([11]; at 3.7 µM) was 11%. The growth inhibition ([11]; at 11.0 µM) was 20%, the growth inhibition ([11]; at 33.0 µM) was 49% and the growth inhibition ([11]; at 100.0 µM) was 96% (active). The growth inhibition ([12]; at 1.2 µM) was -38%, the growth inhibition ([12]; at 3.7 µM) was -31% and the growth inhibition ([12]; at 11.0 µM) was -25%. For the same compound, the growth inhibition ([12]; at 33.0 µM) was 41%, the growth inhibition ([12]; at 100.0 µM) was 93% (active) and the growth inhibition ([13]; at 1.2 µM) was 26%. For the same compound, the growth inhibition ([13]; at 3.7 µM) was 28%, the growth inhibition ([13]; at 11.0 µM) was 38% and the growth inhibition ([13]; at 33.0 µM) was 67%. For the same compound, the growth inhibition ([13]; at 100.0 µM) was 96% (active), the growth inhibition [14, 16] was 36% and the growth inhibition [14, 17] was 99% (active). For the same compound, the growth inhibition ([14]; at 50.0 µM) was 90.4% (active), the growth inhibition ([15]; at 1.2 µM) was 2% and the growth inhibition ([15]; at 3.7 µM) was 18%. For the same compound, the growth inhibition ([15]; at 11.0 µM) was 20%, the growth inhibition ([15]; at 33.0 µM) was 50% and the growth inhibition ([15]; at 100.0 µM) was 93% (active).

Reference: PubChem BioAssay (NCI)
